Assay outcomes: PubChem, Broad Institute
CSC inhib: cancer stem cell inhibition. actives 1.1% (n = 300,000). inhibition, % at 7.5 µM. cancer stem cell-like cells viability, luminescence; in the data active means inhibition above about 75%; tested in HMLE shEcad cells
Beta apoptosis: blocks beta cell apoptosis. protection from apoptosis, % (test concentration not listed). actives 0.8% (n = 300,000). INS-1E cytokine-induced death, ATP luminescence, 48 h; percent of positive-control rescue, neutral wells zero;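 active means Every replicate reaches about 75%, or at least half do and their mean reaches it too, limit read from the data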;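 further: higher means more ATP so stronger rescue from cytokine killing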
Calb FLC: affects C. albicans growth with fluconazole. actives 0.57% (n = 300,000). AID 1979. growth inhibition, % (concentration not given with the values). C. albicans CaCi-2 (fluconazole-resistant clinical isolate) + fluconazole, Alamar Blue growth, 48 h;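 active means growth inhibition above about 58% in most replicates, limit read from the data, passing the limit was not always enough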;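 further: all wells also contain fluconazole at 8 µg/ml as a sub-toxic cotreatment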
PfHsp90 yeast 2: growth inhibition of yeast expressing Plasmodium Hsp90 | S. cerevisiae expressing PfHsp90, BacTiter-Glo ATP, 48 h; yeast lacking PDR1 and PDR3 efflux regulators | inhibition, % at 9.4 µM | actives 0.32% (n = 310,000) | AID 504621;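 active means every replicate shows inhibition above about 80%, whatever the replicate mean, limit read from the data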
Shn3 3UTR inh: Schnurri-3 reporter inhibition in Clone20 osteoblasts. inhibition, % at 12.5 µM. actives 0.52% (n = 360,000). Clone20 osteoblast Shn3 3'UTR firefly luciferase, 24 h. AID 588674;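 active means mean inhibition of at least 75% with every replicate also reaching 75%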
Each line names hits and unclear results; the compound was inactive in the other large screens. Most compounds without a hit are left out; they make up all but 2.2% or so of the library.

Nc1nc(Nc2ccccc2)nc(NC2CCCCC2)c1[N+](=O)[O-]	CSC inhib 103.7
CCc1nnc(N/N=C/c2ccc(N3CCC(C)CC3)c([N+](=O)[O-])c2)n1N	none
O=C(N/N=C/c1ccccc1)c1ccc2c(c1)OCO2	none
O=C(Nc1ccc(OC(F)F)c(Cl)c1)C(c1ccccc1)c1ccccc1	Beta apoptosis 95
O=C1C=C(c2cnc3ccccc3c2)C[C@@H](c2ccc3c(c2)OCO3)C1	none (no result: Calb FLC)
C[C@H](CO)N1C[C@H](C)[C@@H](CN(C)C(=O)Nc2ccccc2)Oc2c(NC(=O)C3CCCCC3)cccc2C1=O	none (no result: Calb FLC)
COc1ccc(C)cc1Nc1n[n+](-c2ccccc2)c(-c2ccc(N(C)C)cc2)s1	Beta apoptosis 99, Calb FLC 105
O=C(NNC(=O)c1ccccc1OCc1ccccc1)c1ccccc1O	Beta apoptosis 86
Cc1cc(C(=O)NNC(=S)NC(C)c2ccccc2)c2ccccc2n1 (stereo not given)	Calb FLC 104
CC(C)(C)OC(=O)C[C@H]1C/C=C\C[C@@H](CC(=O)NCCO)C(=O)NC[C@@H](c2ccccc2)OC1=O	none (no result: Calb FLC)
CCOc1ccc(-n2c(-c3ccc(Cl)cc3)c[n+]3c2SCC3)cc1	none
O=C(NNC(=O)c1ccccc1OCc1ccc(F)cc1)c1ccccc1O	Beta apoptosis 87
CCOC(=O)N1CCN(C(=O)CSCC(=O)Nc2nc(-c3ccc(-c4ccccc4)cc3)cs2)CC1	Beta apoptosis 89
COc1ccc(-n2nnnc2S(=O)(=O)Cc2ccc(C(=O)O)cc2)cc1	none (no result: PfHsp90 yeast 2)
O=c1c2ccccc2oc2cc(-c3ccc4[nH]ccc4c3)ccc12	CSC inhib 83
O=C(c1ccc(Cl)c([N+](=O)[O-])c1)N(Cc1ccco1)C1CCS(=O)(=O)C1 (stereo not given)	Calb FLC inconclusive
COc1ccc(S(=O)(=O)N2CCOC23CCN(S(C)(=O)=O)CC3)cc1	none (no result: PfHsp90 yeast 2)
CCOc1ccc2nc(NC(=O)c3ccco3)sc2c1	Calb FLC inconclusive
O=[N+]([O-])/C=C/c1c(OCc2ccccc2)ccc2ccccc12	Beta apoptosis 115 (no result: Shn3 3UTR inh)
O=C(O)Cc1sc(Nc2cccc3ccccc23)nc1-c1ccc(Cl)cc1	none (no result: Beta apoptosis)
Cc1c(S(=O)(=O)Nc2ccc(Oc3ccccc3)cc2)c(=O)n(C)c(=O)n1C	none
CCCCCCC[C@@H](C/C=C/CCC(=O)N(C)C/C(=C/Cl)C/C(=C\C(=O)N1C[C@H](O)CC1=O)OC)OC	none (no result: CSC inhib, Beta apoptosis, Calb FLC)
Fc1ccc(-n2cc(-c3ccccc3)c3c(N4CCOCC4)ncnc32)cc1	none
COc1ccc(-n2nc(C(=O)NCC(=O)N3CCN(c4ccccc4)CC3)c3ccccc3c2=O)c(OC)c1	Calb FLC 78.9
CCOC(=O)c1cc2cc(OCc3ccccc3)ccc2nc1C	PfHsp90 yeast 2 118
O=C(Cc1c(F)cccc1Cl)NNC(=O)c1ccc(Br)s1	none (no result: Calb FLC)
CN(C)c1ccc(-c2sc(Nc3ccccc3)n[n+]2-c2ccc(F)cc2)cc1	none
Cc1nn(-c2ccccc2)c2c1CC(=O)Nc1ccccc1-2	none (no result: CSC inhib, Beta apoptosis, Calb FLC)
CN(Cc1ccccc1)S(=O)(=O)CCNC(=O)c1ccc2c(c1)OCO2	none (no result: Beta apoptosis)
CCN(c1ccccc1)S(=O)(=O)c1ccc(Cl)c(NC(=O)CNCc2ccccc2OC)c1	none (no result: Calb FLC, PfHsp90 yeast 2)
CCc1nc(N2CCN(C(C)=O)CC2)c2c3c(sc2n1)CC(C(C)(C)C)CC3 (stereo not given)	Beta apoptosis 118
O=C(CN1C(=O)NC2(CCCCCCC2)C1=O)Nc1cccc(Br)c1	none (no result: Calb FLC)
CC1CC(C)CN(S(=O)(=O)c2ccc(C(=O)NCCCn3ccnc3)cc2)C1 (stereo not given)	CSC inhib 101, Beta apoptosis 114
COc1cccc(CN2C(=O)C3(C(C#N)=C(N)OC4=C3C(=O)CCC4)c3ccccc32)c1 (stereo not given)	Calb FLC 90.5 (no result: Beta apoptosis)
O=[N+]([O-])c1ccc(S(=O)(=O)CC(CN2CCCCC2)N2CCCCC2)cc1 (stereo not given)	CSC inhib 78
Cc1cc(C)n(-c2nc(Nc3ccccc3)nc(-n3nc(C)cc3C)n2)n1	none
COc1ccc(CN2C(=O)c3cccnc3C2=O)cc1S(=O)(=O)N1CCOc2ccc(C)cc21	none
CCO[C@H]1OC(C(=O)N2CCN(Cc3ccc4c(c3)OCO4)CC2)=C[C@@H](c2cn(C(C)=O)c3ccccc23)[C@@H]1CCCO	none
O=C(NCCCn1ccnc1)c1ccc(S(=O)(=O)N2CCCCCC2)cc1	none
COc1cc(/C=C/C(=O)c2ccc3c(c2)OCCO3)cc(Br)c1OCC(=O)N(C)C	Shn3 3UTR inh 91.8 (no result: CSC inhib)
Cc1cnn(-c2cc(N/N=C/c3ccccc3Cl)ncn2)c1	none
COc1ccccc1OC(C)C(=O)Nc1nc(-c2ccc(S(=O)(=O)N3CCOCC3)cc2)cs1 (stereo not given)	none
Cc1ccc(NC(=O)c2ccc([N+](=O)[O-])o2)cc1C	Calb FLC 116.7 (no result: Beta apoptosis)
CCOc1ccc(S(=O)(=O)N(C)c2ccc(OCC(=O)Nc3nc4ccccc4s3)cc2)cc1	Beta apoptosis 92, Shn3 3UTR inh inconclusive
O=C(Nc1ccccc1)C1=C[C@@H](c2ccc(C(F)(F)F)cc2)C[C@@H](OCc2ccc(CO)cc2)O1	CSC inhib 79
CNC(=O)C1C(=S)NC(N)=C(C#N)C1c1ccccc1 (stereo not given)	CSC inhib 112
COc1ccccc1CNc1nc(NCc2ccc(C(C)C)cc2)c2sccc2n1	Shn3 3UTR inh 87.5 (no result: CSC inhib, Beta apoptosis, Calb FLC, PfHsp90 yeast 2)
O=C(NC1CCCc2c1cnn2-c1ccc(F)cc1F)c1ccccc1N1CCOCC1 (stereo not given)	none
Cc1cc2oc(=O)cc(Cn3ncc(Cl)c(Cl)c3=O)c2cc1Cl	CSC inhib 80, Beta apoptosis 110, Shn3 3UTR inh 97
c1ccc(Cn2c[n+](Cc3ccccc3)c3ccccc32)cc1	none (no result: Beta apoptosis)
Cc1cccc(OCCCC(=O)Nc2nc3ccccc3[nH]2)c1	CSC inhib 83.8
Cc1ccc(S(=O)(=O)N2CCC(C(=O)OC(C)C(=O)NCc3ccccc3)CC2)cc1C (stereo not given)	none (no result: Beta apoptosis)
COc1cccc(-c2nnc(NC(=O)c3ccc4ncsc4c3)o2)c1	Calb FLC 107.0
CC(C)(C)C(=O)Cn1ncc(Br)c(Br)c1=O	Shn3 3UTR inh 89 (no result: CSC inhib, Beta apoptosis)
CCCn1c(NCc2ccccc2NS(=O)(=O)c2ccc(C)cc2)nc2ccccc21	CSC inhib 75.0
Cc1cccc(Nc2nc(NCc3ccco3)c3ccccc3n2)c1	CSC inhib 112.6, Beta apoptosis 91.4, Shn3 3UTR inh 88.4
COc1ccccc1N1CCN(C(=O)CCCn2nc(C)c([N+](=O)[O-])c2C)CC1	none
Cn1c(-c2ccccc2)cc2ccccc21	none
CC(C)(C)c1csc(Sc2ncccc2[N+](=O)[O-])n1	none
COc1cccc(NC(=O)CN(C)C(=O)CSc2nc(C)cc(C)n2)c1	none (no result: CSC inhib, Calb FLC)
Cc1cc[n+](CC(=O)c2ccccc2)c2ccccc12	Beta apoptosis 117
Nc1nsc2ccccc12	Calb FLC 87
